# Compound activity: PubChem, The Scripps Research Institute Molecular Screening Center
# hgDAF12 agonist – agonists of H. glycines DAF-12 nuclear receptor; actives 1.8% (n = 370,000); HEK293 GAL4-hgDAF12 UAS-luciferase reporter, agonist luminescence; normalized to butyrate control; activation, % at 6.8 µM;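 active = activation above a cutoff set at the mean of all screened compounds plus 3 SD, cut at about 10% in these data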;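 note: 0% = DMSO wells and 100% = sodium butyrate wells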
# FXN GAA850 act – frataxin GAA850 promoter activation; HEK293 lucGAA850 FXN promoter luciferase reporter, 24 h; percent of 10 µM SAHA response; activation, % at 6 µM; actives 0.56% (n = 360,000); AID 540364;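 active = activation above the average of all compounds screened plus 3 SD, cutoff fixed separately per campaign, cut at about 7.5% in these data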;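 note: 0% = DMSO wells and 100% = 10 µM SAHA wells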
# hcDAF12 agonist – H. contortus DAF-12 activation, primary screen. HEK293 hcDAF-12 lit1-tk-luc reporter, luminescence; 0% DMSO, 100% Δ7-dafachronic acid. activation, % at 6.8 µM. actives 1.4% (n = 370,000). AID 652067;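 active = activation above the mean of all tested compounds plus 3 SD, cut at about 5.5% in these data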;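 note: 100% = response to 3 µM Δ7-dafachronic acid high control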
# ssDAF12 agonist – activators of S. stercoralis DAF-12 nuclear receptor. HEK293 ssDAF-12/GRIP1 lit1-tk-luc reporter, luminescence; % of 3 µM dafachronic acid response. AID 652126. actives 1% (n = 370,000). activation, % at 6.8 µM;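 active = activation above the mean over all tested compounds plus 3 SD, cut at about 0.9% in these data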;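 note: 0% = DMSO-only wells and 100% = 3 µM delta7-dafachronic acid wells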
# DAX1 inh-1 – blocks DAX1 repression of SF-1 activated StAR promoter | HEK293T StAR-luciferase reporter, SF-1/DAX-1 repression relief | inhibition, % at 6.8 µM | actives 1.1% (n = 370,000) | AID 652010;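 active = inhibition above the mean over all tested compounds plus 3 SD, cut at about 3.6% in these data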;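 note: 0% = DAX-1 cells with DMSO and 100% = cells lacking DAX-1 with DMSO; higher inhibition means more luminescence from relief of DAX-1 repression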
# DAX1 inh-2 – inhibits human nuclear receptor DAX1; actives 0.99% (n = 340,000); HEK293 Gal4-DAX1 luciferase reporter, luminescence; AID 504766; inhibition, % at 6.75 µM; P51843;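 active = inhibition above the mean over all tested compounds plus 3 SD, cut at about 4.2% in these data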;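 note: 0% = DAX1-transfected cells with DMSO and 100% = empty-vector control cells with DMSO; inhibition shows as a rise in luminescence from relieved DAX1 repression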
# GAA30 counter – activates GAA30 frataxin promoter, counter-screen for GAA850 activators | shares compounds with FXN GAA850 act | actives 66% (n = 1,900) | HEK293 lucGAA30 FXN promoter luciferase, 24 h; DMSO = 0%, 5 µM ipriflavone = 100% | activation, % at 6 µM;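 active = mean activation above the mean of solvent-only control wells plus 3 SD, cut at about 22% in these data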;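 note: counterscreen of GAA850 promoter hits where activity marks nonselective or luminescence artifacts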
# FXN GAA850 conf – confirmation of GAA850 frataxin (FXN) promoter activators; activation, % at 6 µM; actives 86% (n = 1,900); AID 588351; shares compounds with FXN GAA850 act; HEK293 lucGAA850 FXN promoter luciferase reporter, 24 h; 100% = activation by SAHA;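 active = mean activation above a set limit taken from the primary screen, cut at about 8% in these data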;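 note: 0% = DMSO wells and 100% = 10 µM SAHA wells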
# DAX1 inh confirm – confirmation of human DAX1 (NR0B1) inhibitors; HEK293T StAR-promoter luciferase reporter, SF-1/DAX-1 repression; shares compounds with DAX1 inh-1; inhibition, % at 6.8 µM; actives 87% (n = 2,400);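 active = inhibition above the average of every tested compound plus 3 SD, cut at about 3.8% in these data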;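 note: 0% = DAX-1 cells with DMSO and 100% = no DAX-1 control cells with DMSO; active compounds raise luminescence by relieving repression of the StAR reporter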
# SF1 AF2mut Luc – counter-screen for DAX1 inhibitors: nonselective inhibitors with SF-1 AF2 mutant. shares compounds with DAX1 inh-1. HEK293 StAR-luciferase, luminescence. inhibition, % at 6.8 µM. actives 78% (n = 2,400);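 active = inhibition above the mean of all tested compounds plus 3 SD, cut at about 3% in these data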;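 note: 0% = DAX-1 transfected cells with DMSO and 100% = cells without DAX-1 with DMSO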
# LXRb hcDAF ctr – activates human LXR-beta, counter-screen for hcDAF-12 agonists. 3,400 tested, under 10 active. activation, % at 6.8 µM. shares compounds with hcDAF12 agonist. AID 743027. HEK293 Gal4-LXR tk-luc reporter, luminescence, 24 h; normalized: DMSO 0%, positive control 100%;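 active = mean percent activation of the reporter above a cutoff set as the average over tested compounds plus their standard deviation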
# Target sequence (P55055 whole entry, looked up, the tested form may be a part): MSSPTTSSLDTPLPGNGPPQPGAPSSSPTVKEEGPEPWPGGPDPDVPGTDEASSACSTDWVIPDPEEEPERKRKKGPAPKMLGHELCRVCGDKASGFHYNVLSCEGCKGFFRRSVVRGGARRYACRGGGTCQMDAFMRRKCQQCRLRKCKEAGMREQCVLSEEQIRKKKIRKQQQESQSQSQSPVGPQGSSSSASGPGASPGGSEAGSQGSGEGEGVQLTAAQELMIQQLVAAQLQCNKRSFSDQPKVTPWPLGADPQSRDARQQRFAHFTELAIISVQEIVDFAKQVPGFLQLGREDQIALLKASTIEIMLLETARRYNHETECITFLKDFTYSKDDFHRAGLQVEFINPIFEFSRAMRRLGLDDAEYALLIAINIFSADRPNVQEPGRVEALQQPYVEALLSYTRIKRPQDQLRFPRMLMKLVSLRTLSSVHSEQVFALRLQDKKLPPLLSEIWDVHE
# hcDAF12 conf – hcDAF-12 agonism, confirmation assay. AID 743032. actives 61% (n = 3,400). shares compounds with hcDAF12 agonist. HEK293 hcDAF-12 lit1-tk-luc reporter, luminescence; % of Δ7-dafachronic acid response. activation, % at 6.8 µM;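 active = mean activation across triplicate tests above the threshold derived from the earlier primary screen, cut at about 5.5% in these data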;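 note: 0% = DMSO only wells and 100% = 3 µM Δ7-dafachronic acid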
# hgDAF12 ag – confirmation of H. glycines DAF-12 agonists; AID 743050; shares compounds with hgDAF12 agonist; actives 80% (n = 3,300); HEK293 GAL4-hgDAF12 luciferase reporter, agonist mode; percent of butyrate response; activation, % at 6.8 µM;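 active = mean activation over triplicate wells above the hit cutoff derived from the earlier primary screen, cut at about 11% in these data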;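 note: 0% = DMSO low control and 100% = 2 mM sodium butyrate high control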
# LXRb DAF12 ctr – counter-screen for DAF-12 agonists: agonists of human LXR-beta | AID 743051 | shares compounds with hgDAF12 agonist | HEK293 Gal4-LXR luciferase reporter, 24 h | activation, % at 6.8 µM | 3,300 tested, under 10 active;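 active = mean activation of the triplicate above a set limit carried over from the primary screen, none filed active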
# * = called active by the depositor; . = no result given. An excerpt weighted towards active compounds, which were near 4.5% of everything screened.
SMILES,hgDAF12 agonist,FXN GAA850 act,hcDAF12 agonist,ssDAF12 agonist,DAX1 inh-1,DAX1 inh-2,GAA30 counter,FXN GAA850 conf,hgDAF12 ag,LXRb DAF12 ctr,others
O=C(O)c1ccc(N/N=C/c2cc3ccccc3nc2Cl)cc1,17*,11*,5.6*,0,5.4*,4.3*,120*,47*,12*,0,DAX1 inh confirm=14*;SF1 AF2mut Luc=5.7*
O=C(Oc1cccnc1)c1ccc([N+](=O)[O-])cc1,1,4,-3,-2,0,-1,.,.,.,.,
CCOc1ccccc1-c1nnc(CS(=O)(=O)c2ccccc2)o1,1,1,3,0,0,0,.,.,.,.,
Cn1c(O)c(N=NC(=O)c2ccco2)c2ccccc21,19*,8.4*,12*,1.3*,4.2*,1,144*,38*,22*,1,LXRb hcDAF ctr=1;hcDAF12 conf=14*
Nc1[nH]c2cc(C(F)(F)F)ccc2c1C(=O)N1CCN(CCc2ccccc2)CC1,0,.,4,1,0,.,.,.,.,.,
O=C(Cc1ccccc1)N/N=C/c1ccc2c(c1)OCO2,16*,9.5*,4,-1,1,.,84*,30*,12*,0,
COc1ccc(-c2nnc(SCC(=O)N/N=C\C=C/c3ccco3)n2-c2ccc(C)cc2)cc1,-2,.,-3,-1,-1,.,.,.,.,.,
O=C1c2ccccc2-c2nc3ccccc3n21,1,0,0,0,0,3,.,.,.,.,
O=[N+]([O-])c1ccccc1N/N=C/c1cc2ccccc2nc1Cl,4,1,3,0,0,2,.,.,.,.,
C=CCn1c(SCC(N)=O)nc2scc(-c3ccc(C)o3)c2c1=O,20*,8.2*,5.6*,0,3,2,128*,43*,17*,1,
O=C(Nc1nc2cc3c(cc2s1)OCCO3)c1ccco1,-12,-9,-5,-2,-8,-5,.,.,.,.,
O=C(NCc1ccccc1)c1ccc(NC(=O)C2CC2)cc1,-3,3,-1,-1,-1,0,.,.,.,.,
COc1ccccc1N1CCN(/N=C/c2cc(OC)c(OC)c(OC)c2)CC1,-2,0,-1,-2,0,2,.,.,.,.,
Nc1ccc2cc3[nH]c4cc(N)ccc4c3nc2c1,35*,12*,19*,3.0*,-2,-1,-84,1,20*,1,LXRb hcDAF ctr=3.5*;hcDAF12 conf=15*
